Screening results (PubChem BioAssay)
This is a sample that favours compounds with a hit; in the whole collection about 3.5% have one here.
FBW7 activator: FBW7 E3 ligase activators, primary screen, biochemical, AlphaScreen, human; F-box/WD repeat-containing protein 7 (Homo sapiens), Q969H0; AlphaScreen FBW7–phospho-cyclin E peptide binding, activator screen; normalized activity (activation), % at 26.1 µM; actives 0.13% (n = 650,000); AID 1259310, 2017; in the data active = normalized activity above about 1.9%;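 also: purified mutant Fbw7 with reduced substrate affinity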
Target sequence (Q969H0 whole entry, looked up): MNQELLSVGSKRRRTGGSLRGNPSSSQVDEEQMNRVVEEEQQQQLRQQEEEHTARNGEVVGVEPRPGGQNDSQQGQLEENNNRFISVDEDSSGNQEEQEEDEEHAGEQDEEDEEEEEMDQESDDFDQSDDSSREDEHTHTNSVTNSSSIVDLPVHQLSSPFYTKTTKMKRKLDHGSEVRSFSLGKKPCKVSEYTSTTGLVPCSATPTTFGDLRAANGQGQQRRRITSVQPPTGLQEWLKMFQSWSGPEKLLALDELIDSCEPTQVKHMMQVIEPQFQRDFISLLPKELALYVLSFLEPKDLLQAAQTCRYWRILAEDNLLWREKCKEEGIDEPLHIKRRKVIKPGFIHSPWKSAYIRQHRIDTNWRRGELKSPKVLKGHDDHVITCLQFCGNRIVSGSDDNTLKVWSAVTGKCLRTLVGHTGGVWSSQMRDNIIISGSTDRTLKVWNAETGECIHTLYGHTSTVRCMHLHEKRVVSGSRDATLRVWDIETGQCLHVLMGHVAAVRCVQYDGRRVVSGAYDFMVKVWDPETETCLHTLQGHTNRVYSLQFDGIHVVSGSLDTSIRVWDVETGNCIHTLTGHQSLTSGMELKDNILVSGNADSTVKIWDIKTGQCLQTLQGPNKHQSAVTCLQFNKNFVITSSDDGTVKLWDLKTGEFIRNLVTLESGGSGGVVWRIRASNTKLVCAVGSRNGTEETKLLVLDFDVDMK
GPR151 activ: activators of human GPR151, primary screen, cell-based, PathHunter beta-arrestin, luminescence. AID 1508602, 2020. activation, % at 11.2 µM. actives 1% (n = 650,000). PathHunter beta-arrestin GPR151 cells. G-protein coupled receptor 151 (Homo sapiens), Q8TDV0; in the data active = activation above about 4.9%;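 also: 0% = median of compound wells and 100% = cells with positive control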
MITF inh: MITF inhibitors, primary screen, biochemical, AlphaScreen, human; Microphthalmia-associated transcription factor (Homo sapiens), O75030; AlphaScreen MITF homodimerization, bead proximity signal; inhibition, % at 2.6 µM; actives 0.91% (n = 650,000); in the data active = inhibition above about 50%;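 also: 0% = vehicle wells with protein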
TEAD-YAP inh: TEAD-YAP interaction inhibition, primary screen, TEAD-YAP interaction inhibitor project, luminescence, HEK-TIYL cells | actives 1.4% (n = 640,000) | inhibition, % at 9.12 µM | TEAD-Gal4/YAP UAS-luciferase luminescence; in the data active = inhibition above about 32%;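 also: 0% = median of test compound wells and 100% = reference inhibitor wells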
GPR151 conf act: GPR151 activators, triplicate retest, confirmation, cell-based, PathHunter beta-arrestin, luminescence; shares compounds with GPR151 activ; GPR151 PathHunter beta-arrestin cells, 90 min; % of EA-reagent control over plate median; activation, % at 11.2 µM; 6,700 tested, under 10 active; AID 1508609, 2020;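 active = mean percent activation across replicates above the confirmation screen cutoff of 4.91%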
GPR119 ag: GPR119 activators in beta-arrestin cells, counter-screen for GPR151 activator project, cell-based, PathHunter beta-arrestin, luminescence, triplicate. actives 0.3% (n = 6,700). activation, % at 11.2 µM. shares compounds with GPR151 activ. 90 min; 0 = compound-well median, 100 = enzyme-acceptor control;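 active = mean percent activation in the counterscreen above 29.09%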;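 also: counterscreen on off-target GPR119 to flag nonselective hits from the GPR151 activator screen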
The depositor's hits bear a star; . = no result shown.

SMILES | FBW7 activator | GPR151 activ | MITF inh | TEAD-YAP inh | GPR151 conf act | GPR119 ag
C#CCn1c(=NC(=O)CN2C(=O)CCC2=O)sc2c(C)cc(C)cc21 | 0.0 | 7.2* | 3.1 | -2.8 | 0.1 | 0.1
O=C(Nc1ccc(Cl)c(-c2nc3cc(Cl)ccc3o2)c1)c1ccc([N+](=O)[O-])o1 | 0.1 | 7.0* | 13.1 | 10.9 | 1.2 | 8.8
COc1cc(OC)c(S(=O)(=O)Nc2ncccc2C)cc1NC(C)=O | -0.1 | 0.3 | 1.2 | 5.5 | . | .
COc1ccc(CNC(=O)CSc2nnc(NC(=O)c3ccccc3Cl)s2)cc1 | -0.1 | 6.3* | -4.1 | -26.4 | 0.6 | -3.5
C=CCNC(=O)C1CCCN(S(=O)(=O)CCC)C1 (stereo not drawn) | 1.1 | -0.9 | 4.0 | 7.2 | . | .
CCN(CC)S(=O)(=O)c1ccc(NC(=O)CCc2ccccc2)cc1 | 0.0 | 2.0 | 1.2 | 3.5 | . | .
COc1ccccc1C(=O)N/N=C(\C)CC(=O)Nc1ccc(F)cc1 | -0.2 | 0.1 | -8.3 | -27.9 | . | .
COc1ccc(S(=O)(=O)N2CCCCC2)cc1[N+](=O)[O-] | 0.0 | 5.0* | 4.9 | 4.3 | 0.0 | -2.6
CCOC(=O)CN1CCN(C(=O)c2cccc(C#N)c2)C(C(=O)N2CCCC2)C1 (stereo not drawn) | 0.1 | 0.0 | 14.7 | 2.7 | . | .
CCCCN1C(=O)C(O)=C(C(C)=O)C1c1ccc(OC)cc1OC (stereo not drawn) | 0.0 | 5.2* | 10.0 | -0.8 | 0.7 | 11.9
COC(=O)c1ccc(/C=N/NS(=O)(=O)c2cc(C)ccc2C)cc1 | -0.1 | 5.9* | -8.5 | 11.4 | -1.2 | -9.0
Cc1cccc(C(=O)NCCCN(C)C)c1 | 0.1 | 7.7* | -2.3 | -3.1 | -0.7 | -2.1
CC(C)OCCCNC(=O)c1ccc(CS(=O)Cc2ccc(Cl)cc2)o1 (stereo not drawn) | 0.2 | 0.3 | 5.2 | 5.1 | . | .
O=S(=O)(c1cccc(S(=O)(=O)N2CCOCC2)c1)c1ccc(Cl)c(Cl)c1 | 0.0 | 5.5* | 10.3 | 5.2 | 0.5 | 12.9
COc1cc(OC)c(/C=N/n2cnnc2)c(OC)c1 | 0.0 | -0.7 | 9.0 | 9.5 | . | .
Cc1oc(-c2ccc(Cl)cc2)nc1CN1CCCC(C(=O)NCCN2CCCC2)C1 (stereo not drawn) | 0.5 | 1.1 | 6.5 | -8.5 | . | .
N#Cc1ccccc1NC(=O)CSc1nc(-c2ccccc2)c(C#N)c(=O)[nH]1 | 0.6 | -1.8 | 14.2 | 5.7 | . | .
COc1ccc2c(c1)c(CC(=O)Nc1ccc(NC(C)=O)cc1)c(C)n2C(=O)c1ccc(Cl)cc1 | . | 6.2* | -8.2 | . | 0.2 | 10.8
COc1cccc(S(=O)(=O)Nc2ccc(Cl)c(C(F)(F)F)c2)c1 | -0.1 | 7.1* | 2.7 | 1.4 | 1.1 | -0.9
CC1(C)Cc2nc3sc4c(SCC(=O)N5CCOCC5)ncnc4c3cc2CO1 | 0.1 | 5.9* | -17.0 | -4.9 | 0.0 | -8.9
COCCNC(=O)C1CCC(CNS(=O)(=O)c2ccc(OC)cc2)CC1 (stereo not drawn) | 0.2 | 6.0* | 5.8 | 5.0 | -0.2 | 7.9
COCCNC(=O)CC(NS(=O)(=O)c1ccc(Br)cc1)c1ccco1 (stereo not drawn) | 0.0 | 0.4 | 7.0 | 2.5 | . | .
Cc1ccccc1C(=O)NC1CCN(C(=O)N2CCOCC2)CC1 | 0.8 | -2.4 | 20.9 | 18.4 | . | .
O=C(c1cc2ccccc2oc1=O)N(Cc1ccc2c(c1)OCO2)CC1CCCO1 (stereo not drawn) | -0.1 | 7.3* | 7.5 | 6.2 | 0.6 | 6.6
CCC(C)C(=O)Nc1nc2c(s1)C(=O)CC(C(=O)N(C)Cc1nonc1C)C2 (stereo not drawn) | 0.1 | 5.7* | -4.7 | -16.6 | 0.3 | 1.9
SMILES | FBW7 activator | GPR151 activ | MITF inh | TEAD-YAP inh | GPR151 conf act | GPR119 ag
COc1cc(/C=N/N2C(C)CCCC2C)cc(Br)c1O (stereo not drawn) | -0.2 | 8.2* | -12.1 | 0.9 | -1.1 | -8.8
COc1ccc(C(=O)Cn2c(=N)n(C)c3ccccc32)cc1 | 0.3 | -0.1 | -5.3 | -79.0 | . | .
Cc1ccc(C(=O)Nc2ccc(F)cc2)cc1S(=O)(=O)N1CCCCCC1 | -0.2 | -0.2 | -1.3 | -16.6 | . | .
CC(=O)[C@]1(O)Cc2c(O)c3c(c(O)c2[C@@H](O[C@H]2C[C@H](N)[C@H](O)[C@H](C)O2)C1)C(=O)c1ccccc1C3=O | -0.2 | 1.0 | 12.4 | -32.6 | . | .
COc1ccc(CN2CCOc3ccc(CN4C[C@@H](C)O[C@@H](C)C4)cc3C2)cc1OC | -0.8 | 2.5 | 12.1 | 9.3 | . | .
Cc1ccccc1CSc1nn2c(=O)c(C)nnc2s1 | -0.9 | 6.8* | -6.3 | 1.2 | 1.0 | 14.2
CC(=O)O[C@H]1CCC2(C)C3=C(CCC2C1(C)C)[C@]1(C)CCC(C(C)CCC=C(C)C)[C@@]1(C)CC3 (stereo partly drawn) | 0.1 | 3.1 | 11.7 | -12.1 | . | .
O=c1nc2n(c3ccccc13)Cc1ccccc1-2 | -0.1 | 1.8 | -1.0 | 10.0 | . | .
CCOC(=O)c1c(C)nc2c(c1C)/C(=N/O)CC(C)(C)C2 | 0.2 | 5.0* | 3.7 | -1.1 | -0.5 | -10.6
Cn1c(C(=O)Nc2ccc(Oc3ccccc3)cc2)cc2c(=O)n3ccccc3nc21 | 0.2 | 5.9* | 4.4 | -3.5 | -0.2 | 4.8
O=C(C[n+]1ccc2ccccc2c1)c1ccc2c(c1)OCCO2 | -0.1 | 0.2 | 0.3 | -15.8 | . | .
COc1ccc2c(c1OC)C(=O)NC(C)=C(C(=O)OC(C)(C)C)C2O (stereo not drawn) | 0.0 | 12.0* | -5.7 | 8.3 | 0.2 | -2.8
O=C(c1ccc(Cl)cc1Cl)N1CCN(c2ccc(-c3ccncc3)nn2)CC1 | -0.3 | -0.7 | -12.0 | -21.1 | . | .
NS(=O)(=O)c1ccc(Nc2nccc(-c3ccccc3)n2)cc1 | -0.2 | -0.6 | -5.1 | -16.0 | . | .
Cc1cc2c(cc1S(=O)(=O)Nc1ccccn1)OCCN2C | -0.1 | -0.2 | 1.0 | -10.1 | . | .
Cc1ccccc1C(=O)On1c(-c2ccc(Cl)c([N+](=O)[O-])c2)nc2ccccc2c1=O | -0.2 | 5.8* | 4.2 | 11.6 | 0.4 | 9.3
COc1cc([N+](=O)[O-])c(N2CCOCC2)c([N+](=O)[O-])c1OC | -0.1 | 5.4* | -4.4 | -3.6 | -0.3 | 0.2
Cc1ccc(Nc2cnn(C34CC5CC(CC(CC(=O)O)(C5)C3)C4)c(=O)c2Cl)cc1F | 0.2 | 0.7 | 17.1 | 1.0 | . | .
